SMILES strings stand for the structures. Active and inactive are the calls of the source. How the source made its calls: active means hit-call score of the fitted dose curve at least 0.9, where 1 is the maximum; inactive means score below 0.9.

A short description of the test: ATG_FoxO_CIS: Attagene CIS-FACTORIAL HepG2 Assay for human Forkhead box O (FoxO) (AID 2282943). The note with it: HepG2 Attagene cis-reporter, FoxO element, mRNA; actives raise or lower the signal. The protocol:
ATG_CIS is a cell-based, multiplexed-readout assay that uses HepG2, a human liver cell line, with measurements taken at 24 hours after chemical dosing in a 24-well plate.ATG_FoxO_CIS is one of 52 assay component(s) measured or calculated from the ATG_CIS assay. It is designed to make measurements of mRNA induction, a form of inducible reporter, as detected with fluorescence intensity signals by Reverse transcription polymerase chain reaction (RT-PCR) and Capillary electrophoresis technology.Data from the assay component ATG_FoxO_CIS was analyzed into 1 assay endpoint. This assay endpoint, ATG_FoxO_CIS, was analyzed with bidirectional fitting relative to DMSO as the negative control and baseline of activity. Using a type of inducible reporter, measures of mRNA for gain or loss-of-signal activity can be used to understand the reporter gene at the transcription factor-level as they relate to the gene FOXO1 and FOXO3. Furthermore, this assay endpoint can be referred to as a primary readout, because this assay has produced multiple assay endpoints where this one serves a reporter gene function. To generalize the intended target to other relatable targets, this assay endpoint is annotated to the dna binding intended target family, where the subfamily is forkhead box protein.
Human liver HepG2 cells are transiently transfected with multiple reporter transcription units (MRTUs) in 6-well plates using FuGene 6 reagent (Roche; 3 ml FuGene/1 mg DNA). The MRTU constructs are regulated by a cis-regulating element (promoter). […] A major difference between the CIS and TRANS system is that in CIS activities of endogenous TFs are measured, whereas the TRANS assay evaluates changes in activities of exogenous, chimeric NR-Gal4 proteins. […] At the end of 24 hour incubation, total RNA was isolated using TriZol reagent (Invitrogen). The isolated RNA is then reverse-transcribed using oligo(dT) primer and Mo-MLV reverse transcriptase (Invitrogen) with DNAse I (Ambion) treatment for 30 min. The one-tenth of the produced cDNA was amplified by PCR using Taq DNA polymerase (Invitrogen) and two reporter sequence-specific primers. The PCR products were fluorescently labeled by primer extension with 6-arboxyfluorescein (6-FAM) 5'-labeled reporter sequence-specific primer (2 min at 95 C, 20 s at 68 C and 10 min at 72 C) and these products were digested with 5U of HpaI (New England Biolabs) for 2h at 37 C. The fragments were purified using Qiaquick PCR columns (Qiagen), analyzed on an ABI 3130xL genetic analyzer (Applied Biosystems) with peak positions identified by using a set of X-rhodamine (ROX)-labeled MapMarker1000 molecular weight standards (BioVentures). The raw capillary electrophoresis data was processed using Attagraph software (Attagene).
In the case of `O=c1oc(=O)c2cc3c(=O)oc(=O)c3cc12`, the molecule was called inactive.
The same measure, in the same setting: next, `CCO[Si](CCCS)(OCC)OCC`: “inactive”; `Clc1sc(Cl)c(Cl)c1Cl`: “inactive”; `CCCCCC(=O)OCCc1ccccc1`: “inactive”.
With `Nc1ccc(S(N)(=O)=O)cc1`, the call was inactive.
On to `COc1cc2ncnc(Nc3cccc(Cl)c3)c2cc1OC`, for which the outcome was inactive.
Same read-out and setting: in the case of `CCOC(=S)SSC(=S)OCC` it was “inactive”; in that of `C=C(C)C1CCC(C)CC1O` (stereo not given), “inactive”.
The same measure, in the same setting: in the case of `O=C(O)Cc1cccc2ccccc12` it was “inactive”; in that of `COc1cc(C)cc(O)c1`, “inactive”; in that of `CC(CC(C)(C)C)CC(C)(C)CC(C)(C)C` (stereo not given), “inactive”.
Same read-out and setting: in the case of `O=C(O)c1ccc([N+](=O)[O-])cc1` it was “inactive”; in that of `CN(CCOc1ccc(CC2SC(=O)NC2=O)cc1)c1ccccn1` (stereo not given), “inactive”; in that of `NCCCCCCN`, “inactive”.
As to `CC1(C)[C@H](C(=O)OCc2cccc(Oc3ccccc3)c2)[C@@H]1C=C(Cl)Cl`, the outcome was inactive.
Still for that read-out and setting: in the case of `CCCCCCCCCCCCN` it was “inactive”.
Still for that read-out and setting: in the case of `CCCCCCCCCCCCCCCCCC(=O)OCC(CC)CCCC` (stereo not given) it was “inactive”; in that of `CC(C=O)Cc1ccc(C(C)C)cc1` (stereo not given), “inactive”.
Same read-out and setting: in the case of `COC(=O)c1ccc(C)cc1` it was “inactive”; in that of `CCCCCC=CCC(=O)OC`, “inactive”.
In the case of `O=Cc1ccc(Cl)c([N+](=O)[O-])c1`, the AC50 is 128 µM (active).
The same measure, in the same setting: next, `BrC1CCC(Br)C(Br)CCC(Br)C(Br)CCC1Br` (stereo not given): 87 µM (active).
As to `O=C(COc1ccc(Cl)cc1)N1CCN(Cc2ccc3c(c2)OCO3)CC1`, the result was inactive.
Regarding `O=C(O)c1snc(Cl)c1Cl`, the AC50 was 130 µM (active).
Regarding `OCCOCCOCCOCCO`, the molecule was called inactive.
Same read-out and setting: next, `O=C(OCc1ccccc1)C(=O)OCc1ccccc1`: “inactive”.
As to `C=C(C)C(=O)OCCOC(=O)CC(C)=O`, the molecule was classed as inactive.
Regarding `S=C(S)NCCNC(=S)S`, the molecule was called inactive.
Same read-out and setting: in the case of `Nc1cccc(S(=O)(=O)c2cccc(N)c2)c1` it was “inactive”.
For the molecule `CCCCC/C=C/C=C/C=O`, the outcome was inactive.
Still for that read-out and setting: next, `OC1C(O)C(O)C(O)C(O)C1O` (stereo not given): “inactive”; `Cc1c(Cl)c(=O)oc2cc(O)ccc12`: “inactive”.
Still for that read-out and setting: in the case of `Nc1cc(N)cc(C(=O)O)c1` it was “inactive”.
Still for that read-out and setting: next, `CCCCCCC#CC(=O)OC`: “inactive”; `Cc1ccc(C(C)C)cc1O`: “inactive”; `O=c1cc(-c2ccccc2)oc2cc(O)cc(O)c12`: “inactive”.
For the molecule `Nc1cc([N+](=O)[O-])ccc1O`, the outcome was inactive.
Consider `CC1(C)OC[C@@H]2O[C@@]3(C(=O)O)OC(C)(C)O[C@H]3[C@@H]2O1`, for which the molecule was called inactive.
On to `O=C1CCc2ccccc2O1`, for which the molecule was classed as inactive.
The same measure, in the same setting: next, `C=CC[N+](C)(C)CC=C`: “inactive”.
